From PubChem BioAssay (NCI)
About 83,000 compounds went through this panel and 20% of them were active in at least one assay; those are over-represented in the sample as a whole.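 Growth was measured after 48 h exposure to one concentration of compound in 96-well plates. Values under 10 count as active.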 The source made the active and inactive calls.

System: MOLT-4 leukemia
Experiment: NCI-60 one-dose screen, 48 h (100 = growth as untreated, 0 = no growth, -100 = all killed)
Conditions: 10 µM unless noted

Structure (SMILES) | growth
Nc1nc(Nc2ccccc2)c2ncn(Cc3ccc4c(c3)OCO4)c2n1 | 13.4% (inactive)
CC(=O)OC[C@]12CC[C@@H](C(=O)CBr)[C@@H]1[C@H]1CC[C@@H]3[C@@]4(C)CCCNC(C)(C)[C@@H]4CC[C@@]3(C)[C@]1(C)CC2 | -23.2% [100 µM] (active)
C[C@@H]1C[C@H]2C(=O)O[C@@H](C)[C@H](NC(=O)[C@H](Cc3cc(F)cc(F)c3)NC(=O)Nc3ccc(Cl)cc3F)C(=O)N3C[C@H](O)C[C@H]3C(=O)N3CCN(C)C[C@H]3C(=O)N[C@@H](C)C(=O)N2C1 | 41.7% (inactive)
COC(=O)C(=Cc1ccccc1[N+](=O)[O-])C(=O)OC | 4.68% (active)
CC1Cc2c(Cl)ncnc2N(C)c2ccc(Cl)cc21 (stereo unspecified) | 8.07% (active)
CC1(C(=O)O)CCC(N)(C(=O)O)C1(C)C (stereo unspecified) | 100% (inactive)
